Compound activity as filed in PubChem.
LYPLA2 counter – blocks human lysophospholipase 2, a PME1 counter-screen | O95372 | recombinant LYPLA2, FP-Rh probe fluorescence polarization | inhibition, % at 5.9 µM | hit rate 0.38% among 320,000;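 active means inhibition above the screen-wide mean plus 3 SD, limit set per campaign, cut at about 26% in these data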;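 further: 0% = LYPLA2 with DMSO and 100% = wells lacking LYPLA2 enzyme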
PAD4 FP inh – blocks human protein arginine deiminase 4 | Q9UM07 | recombinant PAD4, RCA probe fluorescence polarization | inhibition, % at 6.36 µM | hit rate 0.41% among 330,000 | AID 485272;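 active means percent inhibition above a cutoff equal to the mean of all tested compounds plus 3 SD, cut at about 15% in these data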;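 further: 0% = PAD4 with RCA probe and DMSO and 100% = probe without PAD4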
Target sequence (Q9UM07 whole entry, looked up): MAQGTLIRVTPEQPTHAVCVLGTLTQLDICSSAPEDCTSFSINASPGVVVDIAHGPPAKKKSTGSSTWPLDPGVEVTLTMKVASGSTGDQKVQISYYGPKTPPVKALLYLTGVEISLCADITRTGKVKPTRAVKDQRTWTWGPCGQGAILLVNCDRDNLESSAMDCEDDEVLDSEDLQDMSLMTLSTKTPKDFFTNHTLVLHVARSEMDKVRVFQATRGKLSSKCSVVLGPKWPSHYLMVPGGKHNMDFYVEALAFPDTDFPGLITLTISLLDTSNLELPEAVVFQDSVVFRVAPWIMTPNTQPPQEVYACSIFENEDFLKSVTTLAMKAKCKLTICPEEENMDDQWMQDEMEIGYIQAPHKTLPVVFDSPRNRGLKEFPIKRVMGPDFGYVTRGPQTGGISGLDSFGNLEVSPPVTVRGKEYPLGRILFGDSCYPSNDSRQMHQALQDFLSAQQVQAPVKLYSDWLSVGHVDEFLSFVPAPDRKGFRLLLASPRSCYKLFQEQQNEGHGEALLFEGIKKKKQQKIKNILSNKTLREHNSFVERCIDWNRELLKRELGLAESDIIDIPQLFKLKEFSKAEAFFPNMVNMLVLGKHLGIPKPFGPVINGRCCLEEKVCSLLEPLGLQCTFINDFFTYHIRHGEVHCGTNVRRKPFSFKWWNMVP
GSTO1 counter – blocks human GSTO1 in RBBP9 counter-screen; P78417; recombinant GSTO1, activity-based probe fluorescence polarization; inhibition, % at 5.96 µM; hit rate 1.1% among 300,000; AID 1974;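 active means inhibition above the campaign mean inhibition plus 3 SD, cut at about 35% in these data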;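 further: 0% = GSTO1-1 with DMSO and 100% = wells lacking GSTO1-1 enzyme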
Fam108B inh – Fam108B inhibition, counter-screen for RBBP9 inhibitors | recombinant Fam108B, FP-Rh probe fluorescence polarization | inhibition, % at 9.51 µM | hit rate 0.33% among 300,000 | AID 1947;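 active means inhibition above the screen mean inhibition plus 3 SD, computed separately per campaign, cut at about 18% in these data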;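 further: inhibitors lower polarization as less probe binds the enzyme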
PME-1 inh – PME-1 (human) inhibition; Q9Y570; recombinant PME-1, FP-Rh probe fluorescence polarization; inhibition, % at 5.9 µM; hit rate 0.53% among 320,000;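 active means inhibition above the campaign mean of all compounds plus 3 SD, cut at about 26% in these data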;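 further: competitive labeling of PME-1 active site by serine hydrolase directed probe; 0% = PME-1 with DMSO and 100% = wells lacking PME-1 enzyme; inhibitors block probe labeling so polarization falls and inhibition rises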
LYPLA1 counter – blocks human lysophospholipase 1, a PME1 counter-screen | inhibition, % at 5.9 µM | AID 2174 | O75608 | recombinant LYPLA1, FP-Rh probe fluorescence polarization | hit rate 0.16% among 320,000;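 active means inhibition above the mean of all tested compounds plus 3 SD, set per campaign, cut at about 14% in these data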;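 further: inhibitors block serine hydrolase probe labeling of LYPLA1 so polarization falls; 0% = enzyme with DMSO and 100% = wells lacking LYPLA1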
LYPLA2 confirm – LYPLA2 (human) inhibition, confirmation counter-screen; shares compounds with LYPLA2 counter; recombinant LYPLA2, FP-Rh probe fluorescence polarization; inhibition, % at 5.9 µM; hit rate 72% among 1,100; AID 2232;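 active means mean inhibition across replicates above the hit cutoff set in the primary screen, cut at about 26% in these data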;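 further: blocked labeling of the enzyme by serine hydrolase FP-Rh probe lowers polarization; 0% = enzyme with DMSO and 100% = wells lacking LYPLA2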
LYPLA2 gel ABPP – blocks human acyl-protein thioesterase 2 in gel ABPP. shares compounds with LYPLA2 counter. rhLYPLA2 in mouse brain proteome, gel ABPP FP-Rh. inhibition, % at 20 µM. hit rate 30% among 150. AID 652029;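 active means inhibition of LYPLA2 enzyme probe labeling above about 50%, limit read from the data; inactive means inhibition below that limit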;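 further: loss of FP-Rh probe labeling of the LYPLA2 gel band measured as band density; 0% = DMSO only control band and 100% = blank gel background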
Numbers without * were called inactive; . = no result given. Only some compounds are listed: those with a hit (about 1.8% of all), similar ones and a draw of the others.

SMILES	LYPLA2 counter	PAD4 FP inh	GSTO1 counter	Fam108B inh	PME-1 inh	LYPLA1 counter	LYPLA2 confirm	others
Cc1ccc(N/C=C(\C#N)c2ccc(OCCCF)cc2)cc1	65*	4	6	0	13	-2	75*	LYPLA2 gel ABPP=52*
Cc1nc([N+](=O)[O-])c(Br)n1CC(=O)c1ccc2ccccc2c1	31*	-3	-17	-4	1	1	30*
COc1cc(/C=C2\CCc3ccccc3C2=O)cc(OC)c1OC	27*	0	0	4	2	3	18
Cc1nn(C)c(C)c1CN(C)C(=O)c1cc2n(n1)C(C(F)(F)F)CC(c1cccs1)N2 (stereo unspecified)	26*	3	-1	3	0	-1	10
C[C@H](CO)N1C[C@H](C)[C@@H](CN(C)C)Oc2c(NS(=O)(=O)c3ccccc3)cccc2C1=O	.	0	.	.	.	.	.
N#CC1(C#N)COC23CCCCC2C1(C#N)C(=N)O3 (stereo unspecified)	7	8	13	3	1	2	.
O=C1c2ccc(Oc3ccc4c(c3)C(=O)N(CCCCO)C4=O)cc2C(=O)N1CCCCO	29*	-5	-1	-7	-5	1	35*
O=C(COC(=O)c1ccc(S(=O)(=O)N2CCCCCC2)cc1)NCc1ccc(Cl)cc1	3	-3	.	.	3	1	.
CCOC(=O)c1c2ccc(OCC(=O)N/N=C/c3ccc(C)cc3)cc2n2ccccc12	2	-2	15	7	-5	1	.
CCCCC(=O)NNC(=S)NC(=O)c1ccc(C)cc1	1	0	-6	-2	-8	-1	.
COc1cccc(NC(=O)COC(=O)c2c(C)nn(-c3ccccc3)c2C)c1	49*	0	.	.	-11	-5	42*
O=C(CSc1nc(O)c(C2CCCCC2)c(=O)[nH]1)Nc1ccc(F)cc1	3	5	-4	1	-1	4	.
CC1Cc2ccccc2N1C(=O)CCn1cccn1 (stereo unspecified)	5	0	4	3	-9	-1	.
CCCCCCCCCCCCN1[C@@H](CC(=O)O)c2cc(F)ccc2S1(=O)=O	58*	0	18	1	2	10	58*	LYPLA2 gel ABPP=35
Cn1c(=O)[nH]c(=O)c2c1nc(N1CCN(CCO)CC1)n2Cc1ccccc1	-3	5	4	3	-5	2	.
O=C(c1cc(COc2ccc(F)cc2Cl)on1)N1CCC(c2ccncc2)CC1	33*	1	-2	1	4	6	30*
CCN(CC)CCN1C(=O)c2ccccc2NC1c1ccc(Br)cc1 (stereo unspecified)	28*	-1	1	4	-6	-1	-3
CCCn1c(N)c(C(=O)CSc2nncs2)c(=O)[nH]c1=O	-5	3	.	.	3	-3	.
CNC(=S)N/N=C/c1cc(Br)cc(Br)c1O	5	-3	10	16	13	4	.
O=[N+]([O-])c1ccc(CN2CCN(c3ccc([N+](=O)[O-])cc3)CC2)cc1	47*	4	1	1	-2	8	31*
CN(C)c1ccc(-c2noc(C3CCN(S(=O)(=O)c4ccc(C(=O)O)cc4)CC3)n2)cc1	30*	-1	2	-2	0	5	29*
COc1ccc(NC(=O)CN2CCN(c3nc(-c4cccc(OC)c4)cs3)CC2)cc1	33*	3	3	3	4	1	19
Cc1cccc([C@@H]2[C@@H]3C(=O)N(Cc4ccccc4)C(=O)[C@@H]3[C@]3(Cc4ccccc4)C(=O)N(c4ccc(C(F)(F)F)cc4)C(=O)N23)c1	-10	5	-2	-2	-2	-6	.
COc1cccc(-c2csc(N3CCN(CC(=O)Nc4ccc5c(c4)OCO5)CC3)n2)c1	5	2	7	1	4	-7	.
CS(=O)(=O)Nc1ccc(N2CCN(c3ccc(C(F)(F)F)cn3)CC2)nc1	84*	-2	-2	3	2	8	83*	LYPLA2 gel ABPP=72*
SMILES	LYPLA2 counter	PAD4 FP inh	GSTO1 counter	Fam108B inh	PME-1 inh	LYPLA1 counter	LYPLA2 confirm	others
NC(=O)c1nsc(C(=O)N(Cc2ccco2)C(C(=O)NCc2ccc(F)cc2)c2ccc(O)cc2)c1N (stereo unspecified)	-2	2	1	-3	4	-2	.
CN(c1ccc(OCC(=O)N2CCC(C(N)=O)CC2)cc1)S(=O)(=O)c1cccs1	-2	-4	2	1	6	-3	.
COc1ccc(-c2cc(C(=O)Nc3c(C)nn(Cc4ccccc4)c3C)no2)cc1	7	3	3	-3	-2	0	.
CN1C(=O)N(C)C2(c3ccccc3)NC(=O)NC12c1ccccc1 (stereo unspecified)	3	-4	-5	-4	1	5	.
COc1cc(/C=N/NC(=O)c2ccccc2)ccc1O	-5	-8	3	4	-7	1	.
CCCCCCCCCCCCN1[C@@H](CC(=O)O)c2cc(C(F)(F)F)ccc2S1(=O)=O	61*	8	4	-3	0	11	60*	LYPLA2 gel ABPP=16
CCOC(=O)c1c(C)[nH]c(C(=O)N(C)CC(=O)Nc2ccc(OC)cc2)c1C	-2	-3	.	.	-1	0	.
Cc1ccc(OCc2nc(-c3ccccn3)no2)c(Br)c1	-3	0	3	2	-4	0	.
O=C(Nc1ccc(Nc2ccncc2)cc1)c1ccc(Nc2ccnc3ccc([N+](=O)[O-])cc23)cc1[N+](=O)[O-]	27*	-3	23	8	6	6	6
Cc1ccc(Nc2cc(C)c(O)c(C)c2)cc1	6	3	13	7	6	4	.
O=C1C(=O)c2ccccc2C(O)=C1c1ccccc1F	9	-5	-5	3	0	4	.
Cc1cc2nn(-c3cccc4ccccc34)nc2cc1N	1	-3	15	1	3	-1	.
O=C(COc1cc2oc(=O)cc(-c3ccccc3)c2cc1Cl)NCC1CCC(C(=O)O)CC1 (stereo unspecified)	42*	0	-11	-1	7	-1	37*
O=C(COc1ccc(-c2ccccc2)cc1)NNC(=O)Nc1ccccc1	-21	-8	.	.	-18	-8	.
CCCCNC(=O)C(CC)(ONc1ccccc1C(F)(F)F)c1ccccc1OC (stereo unspecified)	2	-17	.	.	0	2	.
COc1ccc(NC(=S)N2CCN(c3ccc([N+](=O)[O-])cc3)CC2)cc1OC	36*	-2	7	5	5	14	29*
